# Assay outcomes deposited in PubChem by National Center for Advancing Translational Sciences (NCATS).
# GLS inh – inhibitors of human glutaminase (GLS); O94925; GLS enzymatic activity, qHTS titration; hit rate 0.21% among 410,000; Potency, µM (doses to about 45.5 µM), for inactives: at the highest dose activity change, negative = inhibition, most hits filed as inhibitors; further: on the % scale 0 is the no-effect control and ±100 the full control effect
#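 Coupled fluorescence readout: glutamate oxidase/HRP/Amplex Red detect glutamate formed by hKGA from L-glutamine (1 mM solution added). Buffer 45 mM KH2PO4 pH 8.2, 0.02% Tween-20; reads at t0 and 30 min RT.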
# POLI inh – DNA polymerase iota (human) inhibition; Potency, µM (highest dose often 115 µM), for inactives: top-dose activity, negative = inhibition, hits mostly inhibitors; hit rate 1% among 390,000; Q9UNA4; Pol iota fluorescent replication assay, 10 min; AID 588590
#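 Fluorescent replication assay read twice, at 0 min and 10 min after adding 50 nM (final) substrate. Enzyme (10 nM) and compounds were first incubated 15 min at room temperature; enzyme-free buffer wells were negative controls.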
# POLB inh – blocks human DNA polymerase beta activity; P06746; hit rate 1.3% among 340,000; Potency, µM (titrated, usually from 114 µM), for inactives: top-dose activity change, negative = inhibition, usual class: inhibitors; AID 485314; Pol beta primer extension/strand displacement, fluorescence kinetic; further: on the % scale 0 is the no-effect control and ±100 the full control effect
#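 Curves were derived by four-parameter Hill fits of normalized qHTS data. The kinetic fluorescent primer-extension read was taken at 0 and 10 min after 50 nM substrate, following a 15 min room-temperature preincubation of 10 nM enzyme with compounds.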
# POLK inh – inhibitors of human DNA polymerase kappa; Potency, µM (doses to about 107 µM), without a hit: at the top dose activity, negative = inhibition, most hits filed as inhibitors; purified Pol kappa, fluorescent DNA synthesis assay, 10 min; hit rate 0.53% among 400,000; further: on the % scale 0 is the no-effect control and ±100 the full control effect
#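 50 nM final substrate added after 15 min RT preincubation of 10 nM Pol kappa with compound; fluorescence read at 0 and 10 min.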
# POLH inh – DNA polymerase eta (human) inhibition; Q9Y253; recombinant Pol eta, fluorescent DNA replication assay; Potency, µM (highest dose often 114 µM), without a hit: top-dose activity change, negative = inhibition, actives largely listed as inhibitors; hit rate 1.2% among 390,000; further: on the % scale 0 is the no-effect control and ±100 the full control effect
#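 Fluorescent replication assay: 50 nM final substrate added after a 15 min room-temperature compound preincubation with 10 nM enzyme. Signal taken at 0 min and again at 10 min.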
# APEX1 inh – inhibitors of human APE1 endonuclease. P27695. hit rate 0.35% among 350,000. recombinant APE1, TAMRA/BHQ-2 abasic DNA cleavage fluorescence. Potency, µM (series often up to 65.8 µM), for inactives: at the highest dose activity change, negative = inhibition, most hits filed as inhibitors;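 further: plate controls were vehicle for no effect and reference inhibitor for full effect; nearly all actives have a fitted effect of over 55% in size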
#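 Kinetic fluorescence read (525 ex/598 em nm, three reads 60 s apart) of AP-site incision; signal = third minus first read. Enzyme 0.75 nM, dual-labelled THF duplex 50 nM, compound preincubation 15 min RT.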
# * = called active by the depositor; ? = inconclusive; nt = no result shown; [ ] = dose if it differs, or a comment. Sampled rows, rich in hits. Any-hit rate of the full collection: about 2.4%. The call rests on the fitted dose curve; in most records, active means well fitted curve in the direction sought with a large enough effect; inconclusive means small, poorly fitted or top-dose-only effect, or another doubt; inactive means no such curve, though single readings can be large; an effect the other way counts as inactive or inconclusive. Potency means the concentration at half of the fitted maximal effect.
SMILES,GLS inh,POLI inh,POLB inh,POLK inh,POLH inh,APEX1 inh
CCCC(=O)Nc1ccc(S(=O)(=O)Nc2cc(C)nc(C)n2)cc1,-8.9%,5.3%,15.2%,-18.3%,-5.7%,-0.4%
C=CC1=C(C)C2=Cc3c(C=C)c(C)c4[n]3[Sn+2][n]3c(c(C)c(CCC(=O)O)c3=CC3=NC(=C4)C(C)=C3CCC(=O)O)=CC1=N2,nt,nt,nt,12.6µM*,nt,8.91µM*
O=C(CCc1nc2ccccc2c(=O)[nH]1)N1CCCc2ccccc21,?,28.8%,nt,-14.0%,50.1µM*,-12.9%
O=C(NC1CC1)c1cccc2c1C(=O)c1ccc(N3CCC(N4CCCCC4)CC3)cc1S2(=O)=O,-2.1%,nt,nt,nt,0.3%,nt
CC1(C(=O)Nc2ccc3c(c2)OCCO3)CCN1Cc1csc2ccccc12 (stereo unspecified),2.4%,nt,nt,nt,nt,nt
CCOc1ccc(N2C(=O)c3n[nH]c(-c4cccs4)c3C2c2cccc(F)c2)cc1 (stereo unspecified),-0.2%,12.6µM*,8.3%,0.7%,nt,nt
O=C(COC(=O)c1ccc2ncsc2c1)NC(=O)C1CCCCC1,nt,70.8µM*,nt,-26.1%,nt,nt
CCOC(=O)N1C(=O)[C@@](CC)(c2ccccc2)N1C(=O)OCC,2.1%,?,80.2%,-7.5%,-18.0%,-12.4%
N#C/C(=C\c1ccc(O)c(O)c1)S(=O)(=O)c1ccccc1,25.1%,?,?,?,4.9%,-6.3%
Clc1cccc(Nc2ncnc3ccc(Br)cc23)c1,1.2%,100µM*,7.0%,-18.9%,-16.3%,-3.6%
COc1ccc(NC(=O)Cn2nnc(-c3ccccc3F)n2)cc1Cl,0.0%,-12.2%,-0.9%,-23.6%,7.3%,1.1%
O=C(CSc1nnc(-c2ccc(Cl)cc2)o1)N1CCN(c2ccccc2)CC1,nt,nt,31.6µM*,nt,nt,-7.5%
COc1cccc(Cn2c3ccc(NC(=O)CC(C)C(F)(F)F)cc3c(=O)n2C)c1 (stereo unspecified),0.2%,nt,nt,nt,nt,nt
COc1cc(OC)cc(-n2nc(C(=O)N3CC(C)CC(C)C3)c3ccccc3c2=O)c1 (stereo unspecified),8.7%,1.9%[58.9 µM],14.4%,-6.1%,-23.7%,2.5%
N[C@H](C(=O)O)[C@@H]1C[C@@H]1C(=O)O,nt,nt,nt,-10.4%[19.4 µM],nt,-3.7%
OCCN(CCCn1c(C(F)(F)F)nc2ccccc21)c1nc(CN2CCCCC2)cs1,1.0%,47.3%,0.1%,-1.3%,-9.7%,37.8%
COCCn1c(=S)[nH]c2cc(C(=O)N3CCN(c4ccccc4OC)CC3)ccc2c1=O,-1.1%,18.7%,-14.6%,-1.6%,-6.3%,-6.8%
CC(C)=CC[C@@H](O)C1=CC(=O)c2c(O)ccc(O)c2C1=O,nt,nt,nt,0.891µM*,nt,7.08µM*
N#CCCN(Cc1ccccc1)C(=O)c1cccs1,0.0%,50.0%,0.159µM*,-1.8%,-21.1%,5.8%
Nc1c(N2CCCC2)cc(Cl)c2nonc12,18.9%,1.58µM*,?,?,22.4µM*,?
COC(=O)[C@@]1(Cc2ccc(F)cc2)[C@H]2c3cc(C(=O)N4CCCC4)n(Cc4ccc(S(C)(=O)=O)cc4)c3C[C@H]2CN1C(=O)c1ccccc1,6.0%,nt,nt,nt,nt,-10.7%
FC(F)(F)c1cnc(N2CCC(=NOCc3ccc(Cl)cc3)CC2)c(Cl)c1,-0.4%,5.3%,11.9%,-18.8%,-14.7%,-1.9%
CN(C(=O)c1cc2n(n1)C(C(F)(F)F)CC(c1ccco1)N2)c1ccccc1 (stereo unspecified),24.9%,-0.3%,26.6%,-8.3%,-8.3%,11.6%
N#CC1=C(N)n2c(s/c(=C\c3cccs3)c2=O)=C(C#N)C1c1cccs1 (stereo unspecified),-6.8%,?,?,?,44.7µM*,-7.1%
CCc1nnc(SCc2ccc(OC(C)C)cc2)n1N,-4.3%,-4.3%,-1.1%,-1.1%,-11.5%,-2.1%
